From PubChem BioAssay (EPA / NIEHS)
Where “and” joins values, the source holds several entries; their conditions need not be identical. Identical values can stand only once. More than one record can exist for a structure, and the calls need not agree. Calls of active or inactive are those of the source. The calls were made as follows: active = hit-call score of the fitted dose curve at least 0.9, where 1 is the maximum; inactive = score below 0.9.

Columns and labels:
[1] = read-out: Interleukin-1 alpha (IL1a), IL1A (gene 3552); experiment: BSK_LPS_IL1a: BioMAP Diversity Plus: LPS Assay for Interleukin-1 alpha (IL1a) Biomarker Activity (AID 2283080); details: primary human HUVEC with PBMC; actives raise or lower the signal
How it was run: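 Readout is IL-1a level by ELISA, 24 h post-dose, fitted as gain or loss relative to DMSO. System: LPS-activated human primary co-culture of vascular endothelium and peripheral blood mononuclear cells, with parallel SRB total-protein cytotoxicity.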

[2] = read-out: Monocyte Chemoattractant Protein-1 (MCP1), CCL2 (gene 6347); experiment: BSK_LPS_MCP1: BioMAP Diversity Plus: LPS Assay for Monocyte Chemoattractant Protein-1 (MCP1) Biomarker Activity (AID 2283081); details: primary human HUVEC with PBMC; actives raise or lower the signal;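 as to AC50: co-culture stimulated with LPS; secreted MCP-1 protein quantified by ELISA in culture supernatant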
How it was run: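 Secreted MCP-1 read by ELISA at 24 h post-dosing in an LPS-activated co-culture of endothelial cells with peripheral blood mononuclear cells. Fits run in both directions, DMSO as baseline; parallel SRB staining tracks overt cytotoxicity.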

[3] = BSK_LPS_PGE2: BioMAP Diversity Plus: LPS Assay for Prostaglandin E2 (PGE2) Biomarker Activity (AID 2283082); details: primary human HUVEC with PBMC; actives raise or lower the signal;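 as to AC50: secreted prostaglandin E2 measured by ELISA in LPS-stimulated co-culture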
How it was run: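 Primary human endothelial cells and blood mononuclear cells, co-cultured with LPS, receive test chemical; PGE2 ELISA follows at 24 h, with SRB-stained parallel cultures flagging cytotoxicity.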

[4] = read-out: Macrophage colony-stimulating factor (MCSF), CSF1 (gene 1435); experiment: BSK_LPS_MCSF: BioMAP Diversity Plus: LPS Assay for Macrophage colony-stimulating factor (MCSF) Biomarker Activity (AID 2283083); details: primary human HUVEC with PBMC; actives raise or lower the signal
How it was run: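 Bidirectional fitting against DMSO was applied to M-CSF levels read by ELISA at 24 h post-dose. The system pairs human umbilical vein endothelium with peripheral blood mononuclear cells; parallel SRB staining tracked cytotoxicity.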

[5] = read-out: Tissue Factor, F3 (gene 2152); experiment: BSK_LPS_TissueFactor: BioMAP Diversity Plus: LPS Assay for Tissue Factor Biomarker Activity (AID 2283084); details: primary human HUVEC with PBMC; actives raise or lower the signal
How it was run: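 Compound was added to an endothelial cell/PBMC co-culture, and after 24 h tissue factor (CD142) was read by ELISA. Gain or loss of signal was fitted against a DMSO baseline, and parallel SRB staining (560 nm) tracked overt cytotoxicity.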

[6] = read-out: Tumor necrosis factor (Homo sapiens) (UniProt P01375); experiment: BSK_LPS_TNFa: BioMAP Diversity Plus: LPS Assay for Tumour Necrosis Factor alpha (TNFa) Biomarker Activity (AID 2283085); details: primary human HUVEC with PBMC; actives raise or lower the signal;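 as to AC50: TNFa protein level quantified by ELISA in the co-culture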
How it was run: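 ELISA-based TNFa endpoint in a human endothelial–PBMC co-culture sampled 24 h post-exposure. Curves were fitted in both directions using DMSO as baseline of activity.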

[7] = read-out: Vascular cell adhesion molecule 1 (VCAM1), VCAM1 (gene 7412); experiment: BSK_LPS_VCAM1: BioMAP Diversity Plus: LPS Assay for Vascular cell adhesion molecule 1 (VCAM1) Biomarker Activity (AID 2283086); details: primary human HUVEC with PBMC; actives raise or lower the signal
How it was run: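 Measured by ELISA: VCAM-1 in LPS-activated HUVEC/PBMC co-cultures 24 h after treatment. Values reflect bidirectional fitting with DMSO as baseline.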

[8] = read-out: CD38, CD38 (gene 952); experiment: BSK_SAg_CD38: BioMAP Diversity Plus: SAg Assay for CD38 Biomarker Activity (AID 2283087); details: primary human HUVEC with PBMC; actives raise or lower the signal
How it was run: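 Measures CD38 on a human endothelial/PBMC co-culture driven by SEB and TSST-1, 24 h after compound exposure, using ELISA with fluorescence detection; DMSO defines baseline for bidirectional curve fitting.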

[9] = read-out: CD40, CD40 (gene 958); experiment: BSK_SAg_CD40: BioMAP Diversity Plus: SAg Assay for CD40 Biomarker Activity (AID 2283088); details: primary human HUVEC with PBMC; actives raise or lower the signal
How it was run: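 CD40 is measured by fluorescence ELISA in an endothelial/PBMC primary human co-culture at 24 h post-dose. Fitting is bidirectional, DMSO baseline. Parallel SRB staining (560 nm) flags cytotoxicity.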

[10] = read-out: Monocyte Chemoattractant Protein-1 (MCP1), CCL2 (gene 6347); experiment: BSK_SAg_MCP1: BioMAP Diversity Plus: SAg Assay for Monocyte Chemoattractant Protein-1 (MCP1) Biomarker Activity (AID 2283090); details: primary human HUVEC with PBMC; actives raise or lower the signal
How it was run: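 Values derive from bidirectional fitting of ELISA-measured MCP1 against DMSO controls. Readings were taken 24 h after dosing human vascular endothelial cells co-cultured with peripheral blood mononuclear cells under superantigen stimulation.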

[11] = read-out: E-selectin (Homo sapiens) (UniProt P16581); experiment: BSK_SAg_Eselectin: BioMAP Diversity Plus: SAg Assay for Eselectin Biomarker Activity (AID 2283091); details: primary human HUVEC with PBMC; actives raise or lower the signal
How it was run: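 Cell-surface E-selectin is read by ELISA at 24 h in the SAg co-culture of HUVEC and PBMC. Curves are fitted in both directions relative to DMSO. Parallel SRB total-protein staining tracks overt toxicity.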

[12] = read-out: Monokine induced gamma interferon (MIG), CXCL9 (gene 4283); experiment: BSK_SAg_MIG: BioMAP Diversity Plus: SAg Assay for Monokine induced gamma interferon (MIG) Biomarker Activity (AID 2283092); details: primary human HUVEC with PBMC; actives raise or lower the signal
How it was run: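 ELISA readout of MIG/CXCL9; primary human umbilical vein endothelial cells co-cultured with peripheral blood mononuclear cells; 24 h post-dose; gain/loss fit vs DMSO baseline.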

[13] = BSK_SAg_PBMCCytotoxicity: PBMC Cytotoxicity Assessment in the BioMAP Diversity Plus: SAg Assay (AID 2283093); details: primary human HUVEC with PBMC;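 also: PBMC viability measured as Alamar Blue reduction fluorescence at 546/580 nm; fitted both ways against DMSO so a hit may be loss or gain of signal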;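 as to AC50: PBMC superantigen activated with SEB plus TSST-1 one hour after compound addition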
How it was run: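 Alamar Blue reduction (6 h, 546/580 nm) reports PBMC cytotoxicity after 90 h superantigen activation (SEB, TSST-1; 20 ng/mL final each) with 1 h compound pre-treatment. Gain or loss of signal fitted versus DMSO.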

[14] = read-out: Interleukin-8 (IL8), CXCL8 (gene 3576); experiment: BSK_SAg_IL8: BioMAP Diversity Plus: SAg Assay for Interleukin-8 (IL8) Biomarker Activity (AID 2283094); details: primary human HUVEC with PBMC; actives raise or lower the signal
How it was run: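 Primary human endothelial cells with PBMC, exposed 24 h; IL-8 determined by ELISA, analysed bidirectionally relative to DMSO.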

[15] = BSK_SAg_Proliferation: Cell Proliferation Assessment in the BioMAP Diversity Plus: SAg Assay (AID 2283095); details: primary human HUVEC with PBMC;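 also: relative cell number as total protein by SRB absorbance in sub-confluent culture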
How it was run: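 A human primary co-culture of umbilical vein endothelium and blood mononuclear cells receives compound; relative cell number is quantified at 96 h by SRB staining and 560 nm absorbance, with DMSO-referenced bidirectional curve fitting.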

[16] = BSK_SAg_SRB: Viability Assessment in the BioMAP Diversity Plus: SAg Assay (AID 2283096); details: primary human HUVEC with PBMC;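 also: cells read one day after compound addition; hits may be either gain or loss of signal compared with DMSO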
How it was run: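 This overt-cytotoxicity endpoint quantifies protein in human endothelial/PBMC co-cultures at 24 h using SRB absorbance (560 nm) after trichloroacetic acid fixation. Values reflect signal change from the DMSO negative control, fitted bidirectionally.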

[17] = read-out: CD69, CD69 (gene 969); experiment: BSK_SAg_CD69: BioMAP Diversity Plus: SAg Assay for CD69 Biomarker Activity (AID 2283089); details: primary human HUVEC with PBMC; actives raise or lower the signal;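 as to AC50: cell surface CD69 protein quantified by ELISA with fluorescence detection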
How it was run: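 ELISA, fluorescence read-out: CD69 on human umbilical vein endothelial cell + PBMC co-culture, 24 h post-dosing. Gain or loss of signal fitted bidirectionally against DMSO baseline.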

Tumor necrosis factor (Homo sapiens), sequence (P01375 whole entry, looked up): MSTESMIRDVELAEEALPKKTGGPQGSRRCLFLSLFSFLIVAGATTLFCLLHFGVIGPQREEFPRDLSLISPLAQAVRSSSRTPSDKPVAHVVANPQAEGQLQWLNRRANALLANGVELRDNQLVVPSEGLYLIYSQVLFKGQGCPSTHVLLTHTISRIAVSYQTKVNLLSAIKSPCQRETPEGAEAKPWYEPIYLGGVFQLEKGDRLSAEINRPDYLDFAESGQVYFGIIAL
E-selectin (Homo sapiens), sequence (P16581 whole entry, looked up): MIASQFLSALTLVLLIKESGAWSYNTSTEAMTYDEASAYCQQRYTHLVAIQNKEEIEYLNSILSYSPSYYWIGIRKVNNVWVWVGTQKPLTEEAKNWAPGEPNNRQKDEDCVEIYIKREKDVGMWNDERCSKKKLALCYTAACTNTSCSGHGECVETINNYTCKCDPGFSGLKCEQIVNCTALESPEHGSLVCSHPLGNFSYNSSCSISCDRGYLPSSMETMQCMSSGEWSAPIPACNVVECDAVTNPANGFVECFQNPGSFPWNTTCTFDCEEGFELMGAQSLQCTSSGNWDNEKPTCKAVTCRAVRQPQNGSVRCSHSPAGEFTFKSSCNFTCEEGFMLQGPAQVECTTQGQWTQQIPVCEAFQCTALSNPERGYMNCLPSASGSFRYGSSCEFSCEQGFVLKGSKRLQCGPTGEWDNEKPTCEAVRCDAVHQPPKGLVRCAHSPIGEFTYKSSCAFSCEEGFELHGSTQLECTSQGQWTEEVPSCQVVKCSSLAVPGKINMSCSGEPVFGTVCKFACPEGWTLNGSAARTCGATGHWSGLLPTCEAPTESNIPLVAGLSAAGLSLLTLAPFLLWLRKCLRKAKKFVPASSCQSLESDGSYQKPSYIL

Structure (SMILES): O=S(=O)(OCC(F)F)C(F)(F)F
- outcome [1]: inactive
- outcome [2]: inactive
- outcome [3]: inactive
- outcome [4]: inactive
- outcome [5]: inactive
- outcome [6]: inactive
- outcome [7]: inactive
- AC50 [8]: 0.22 µM (active)
- outcome [8]: inactive
- outcome [9]: inactive
- outcome [10]: inactive
- outcome [11]: inactive
- outcome [12]: inactive
- outcome [13]: inactive
- outcome [14]: inactive
- outcome [15]: inactive
- outcome [16]: inactive

Structure (SMILES): O=S(=O)(O)C(F)(F)C(F)(F)C(F)(F)C(F)(F)C(F)(F)C(F)(F)C(F)(F)F
- outcome [1]: inactive
- outcome [2]: inactive
- outcome [3]: inactive
- outcome [4]: inactive
- outcome [5]: inactive
- outcome [6]: inactive
- outcome [7]: inactive
- outcome [8]: inactive
- outcome [9]: inactive
- outcome [11]: inactive
- outcome [12]: inactive
- outcome [13]: inactive
- outcome [14]: inactive
- outcome [15]: inactive
- outcome [16]: inactive

Structure (SMILES): O=C(O)C(F)(F)C(F)(F)F
- outcome [1]: inactive
- outcome [2]: inactive
- outcome [3]: inactive
- outcome [4]: inactive
- outcome [5]: inactive
- outcome [6]: inactive
- outcome [7]: inactive
- outcome [8]: inactive
- outcome [9]: inactive
- outcome [17]: inactive
- outcome [11]: inactive
- outcome [12]: inactive
- outcome [13]: inactive
- outcome [14]: inactive
- outcome [15]: inactive
- outcome [16]: inactive

Structure (SMILES): O=C(O)C(F)(F)C(F)(F)C(F)(F)C(F)(F)F
- outcome [1]: inactive
- outcome [2]: inactive
- outcome [3]: inactive
- AC50 [4]: 8.3 µM (active)
- outcome [4]: inactive
- outcome [5]: inactive
- outcome [6]: inactive
- outcome [7]: inactive
- outcome [8]: inactive
- outcome [9]: inactive
- outcome [17]: inactive
- outcome [10]: inactive
- outcome [11]: inactive
- outcome [12]: inactive
- outcome [13]: inactive
- outcome [14]: inactive
- outcome [15]: inactive
- outcome [16]: inactive

Structure (SMILES): O=C(O)C(F)(F)C(F)(F)OC(F)(F)F
- outcome [1]: inactive
- outcome [2]: inactive
- outcome [3]: inactive
- outcome [4]: inactive
- outcome [5]: inactive
- outcome [6]: inactive
- outcome [7]: inactive
- outcome [8]: inactive
- outcome [9]: inactive
- outcome [11]: inactive
- outcome [12]: inactive
- outcome [13]: inactive
- outcome [14]: inactive
- outcome [15]: inactive
- outcome [16]: inactive

Structure (SMILES): CCCCCCOC(=O)c1ccccc1O
- outcome [1]: inactive
- AC50 [2]: 40.6 µM (active)
- outcome [2]: inactive
- AC50 [3]: 39.8 µM (active)
- outcome [3]: inactive
- outcome [4]: inactive
- AC50 [5]: 40.6 µM (active)
- outcome [5]: inactive
- AC50 [6]: 37.3 µM (active) and 39.6 µM (active)
- AC50 [7]: 40.2 µM (active) and 38.2 µM (active)
- AC50 [8]: 40.5 µM (active)
- outcome [8]: inactive
- AC50 [9]: 45.2 µM (active) and 29.1 µM (active)
- AC50 [17]: 39.3 µM (active) and 45.2 µM (active)
- AC50 [10]: 27.6 µM (active) and 45.1 µM (active)
- AC50 [11]: 38.3 µM (active) and 39.5 µM (active)
- outcome [12]: inactive
- AC50 [13]: 36.9 µM (active) and 44.8 µM (active)
- AC50 [14]: 38.2 µM (active)
- outcome [14]: inactive
- AC50 [15]: 38.7 µM (active) and 45.4 µM (active)
- AC50 [16]: 42.4 µM (active)
- outcome [16]: inactive
